Results filed as inconclusive are left out. Active and inactive are the calls of the source. Unless noted, calls follow the shape of the full dose curve.

The target of test [1] is Luciferin 4-monooxygenase (Photinus pyralis) (UniProt P08659). Put plainly: Biochemical firefly luciferase enzyme assay for NPC (AID 624030; active = well fitted curve in the direction sought with a large enough effect; an effect the other way counts as inactive or inconclusive;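 also: purified P. pyralis luciferase at 10 nM with luciferin and ATP substrate; 0% = DMSO and -100% = full luciferase inhibition by PTC124 control; nearly all actives have a fitted effect of over 70% in size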). An outline of the steps: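 Purified P. pyralis luciferase at 10 nM in 50 mM Tris Acetate (final), luminescence read within 5 minutes of enzyme addition to compounds. Activity normalised to PTC124 versus DMSO; concentration-response curves classed by r2, magnitude and activity.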
Sequence of Luciferin 4-monooxygenase (Photinus pyralis) (P08659 whole entry, looked up): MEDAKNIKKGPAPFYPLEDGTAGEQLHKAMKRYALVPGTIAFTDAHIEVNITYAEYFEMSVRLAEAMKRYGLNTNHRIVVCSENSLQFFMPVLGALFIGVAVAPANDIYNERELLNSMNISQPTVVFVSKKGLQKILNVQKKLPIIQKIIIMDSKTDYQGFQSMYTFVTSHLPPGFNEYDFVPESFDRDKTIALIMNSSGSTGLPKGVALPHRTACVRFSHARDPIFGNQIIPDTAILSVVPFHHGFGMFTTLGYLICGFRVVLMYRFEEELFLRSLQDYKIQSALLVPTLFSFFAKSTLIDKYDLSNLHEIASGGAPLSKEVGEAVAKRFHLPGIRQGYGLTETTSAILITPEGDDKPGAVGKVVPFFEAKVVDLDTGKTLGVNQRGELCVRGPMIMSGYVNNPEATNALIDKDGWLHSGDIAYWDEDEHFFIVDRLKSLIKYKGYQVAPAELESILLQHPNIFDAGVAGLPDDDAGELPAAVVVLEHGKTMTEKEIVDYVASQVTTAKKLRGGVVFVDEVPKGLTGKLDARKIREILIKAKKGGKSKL

Test [2] in a line: qHTS for Inhibitors of the Functional Ribonucleoprotein Complex (vRNP) of Lassa (LASV) Arenavirus: LASV Primary Screen - GLuc reporter signal (AID 1347082; calls by dose curve; tested in HEK293 reporter line; also: % is scaled to controls: 0 for no effect and ±100 for the full control effect; nearly all actives have a fitted effect of over 60% in size).
A short description of test [3]: qHTS for Inhibitors of the Functional Ribonucleoprotein Complex (vRNP) of Lassa (LASV) Arenavirus: Viability assay - alamar blue signal for LASV Primary Screen (AID 1347083; calls by dose curve; tested in HEK293 reporter line; also: % is scaled to controls: 0 for no effect and ±100 for the full control effect; nearly all actives have a fitted effect of over 80% in size). A general note: qHTS replaces the single test concentration by a dilution series.
A short description of test [4]: qHTS for Inhibitors of the Functional Ribonucleoprotein Complex (vRNP) of Lymphocytic Choriomeningitis Arenaviruses (LCMV): Viability assay - alamar blue signal for LCMV Primary Screen (AID 1347085; calls by dose curve; tested in HEK293 reporter line; also: % is scaled to controls: 0 for no effect and ±100 for the full control effect; nearly all actives have a fitted effect of over 80% in size).
For test [5], the target named is Nucleoprotein (Lymphocytic choriomeningitis virus (strain Armstrong)) (UniProt P09992). Put plainly: qHTS for Inhibitors of the Functional Ribonucleoprotein Complex (vRNP) of Lymphocytic Choriomeningitis Arenaviruses (LCMV): LCMV Primary Screen - GLuc reporter signal (AID 1347086). Also: % is scaled to controls: 0 for no effect and ±100 for the full control effect; nearly all actives have a fitted effect of over 70% in size.
Sequence of Nucleoprotein (Lymphocytic choriomeningitis virus (strain Armstrong)) (P09992 whole entry, looked up): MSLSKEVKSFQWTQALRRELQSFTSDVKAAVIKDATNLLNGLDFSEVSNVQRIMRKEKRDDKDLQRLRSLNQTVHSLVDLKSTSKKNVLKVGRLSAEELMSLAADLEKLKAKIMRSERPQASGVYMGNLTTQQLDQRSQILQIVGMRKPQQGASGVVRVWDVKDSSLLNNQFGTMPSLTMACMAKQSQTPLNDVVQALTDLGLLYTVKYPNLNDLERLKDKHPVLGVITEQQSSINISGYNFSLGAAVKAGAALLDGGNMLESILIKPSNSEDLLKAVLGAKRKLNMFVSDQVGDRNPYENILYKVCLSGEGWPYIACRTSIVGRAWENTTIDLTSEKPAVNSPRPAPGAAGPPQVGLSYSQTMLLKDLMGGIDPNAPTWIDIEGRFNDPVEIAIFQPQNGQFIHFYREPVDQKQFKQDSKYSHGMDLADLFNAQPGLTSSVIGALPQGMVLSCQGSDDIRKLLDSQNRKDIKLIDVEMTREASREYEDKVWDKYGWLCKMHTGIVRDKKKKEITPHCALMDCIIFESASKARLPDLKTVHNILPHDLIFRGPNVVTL
Test [6] can be described thus: Primary qHTS for inhibitors of SARS-S pseudo-typed particle cell entry (AID 1479145). Also: nearly all actives have a fitted effect of over 45% in size.
Test [7] in a line: Primary qHTS for Huh7 cytotoxicity: counterscreen for inhibitors of MERS-S pseudotyped particle cell entry (AID 1479147). As to activity change, negative = cytotoxicity: % is scaled to controls: 0 for no effect and ±100 for the full control effect. The conditions noted are these: outcome: dose series up to 57.1 µM unless noted.
Test [8] is described as follows: Primary qHTS for inhibitors of MERS-S pseudo-typed particle cell entry (AID 1479149). Also: nearly all actives have a fitted effect of over 60% in size. As to activity change, negative = inhibition: % is scaled to controls: 0 for no effect and ±100 for the full control effect.
The nature of test [9]: Primary qHTS for Vero E6 cytotoxicity: counterscreen for inhibitors of SARS-S pseudo-typed particle cell entry (AID 1479150). As to activity change, negative = cytotoxicity: % is scaled to controls: 0 for no effect and ±100 for the full control effect. To be noted: outcome: dose series up to 57.1 µM unless noted.
A short description of test [10]: Cytotoxicity counterscreen for inhibitors of SARS-CoV-2 cell entry (AID 1645845). Also: nearly all actives have a fitted effect of over 50% in size. Summed up: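 Counterscreen run in the same HEK293-ACE2 line as the pseudotyped-particle entry assay, without particles. Viability after 48 h at 37 C was read as ATP luminescence, scaled between cell-containing and cell-free wells.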
On the technique in general: Counterscreens check selectivity or assay interference.

Test [11] concerns the target Peroxisome proliferator-activated receptor delta (Homo sapiens) (UniProt Q03181). Put plainly: qHTS assay for small molecule agonists of peroxisome proliferator-activated receptor delta signaling (AID 588534).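 Also: 0% = DMSO basal wells and 100% = positive control agonist at 10 µM.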 An outline of the steps:
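Agonist-mode qHTS; reporter cells, 5 hrs 37 C pre-incubation; compound titration, 18 hrs 37 C; CCF4 dye, 2 hrs RT; fluorescence read. EC50/efficacy via Hill fit.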

A short description of test [12]: Primary qHTS to identify inhibitors of SARS-CoV-2 cell entry (AID 1645846). Also: nearly all actives have a fitted effect of over 45% in size. To be noted: activity change, negative = inhibition: at 57.1 µM (top of the series) unless noted. Summed up: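 Luminescence readout (Bright-Glo luciferase) 48 h after pseudoparticle addition. HEK293-ACE2 cells, 1500/well; compound pre-incubation 1 h; Normalized to spike PP and bald PP.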

Test [13] in a line: Inducers of the Endoplasmic Reticulum Stress Response (ERSR) in human glioma: Validation (AID 504836; active = well fitted curve in the direction sought with a large enough effect; an effect the other way counts as inactive or inconclusive; also: 0% is about no effect). An outline of the steps: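 Stably transfected U87-MG glioma cells carrying a GRP78-based luciferase sensor; 16 h compound incubation. Luminescence end-point read 10 min after Bright-Glo addition at room temperature.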
The nature of test [14]: Validation screen for inhibitors of Lassa infection (AID 463096). Also: % is scaled to controls: 0 for no effect and ±100 for the full control effect.
The target of test [15] is Cytochrome P450 3A4 (Homo sapiens) (UniProt P08684). Put plainly: qHTS Assay for Activators of Cytochrome P450 3A4 (AID 885; active = well fitted curve in the direction sought with a large enough effect; an effect the other way counts as inactive or inconclusive; also: nearly all actives have a fitted effect of over 65% in size). An outline of the steps:
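Luminescent readout of luciferin formed from 25 uM Luciferin-PPXE (KM level) by 20 nM CYP3A4 in 200 mM KPO4, with 60 min NADPH-driven reaction at room temperature after 10 min compound exposure. Ketoconazole (57 uM) defined 100% inhibition.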

Test [16] has as its target Alpha-galactosidase (Coffea arabica) (UniProt Q42656). Put plainly: Counterscreen for Glucocerebrosidase Inhibitors: qHTS Assay for Coffee Bean alpha-Galactosidase at pH 4.5 (AID 957; active = well fitted curve in the direction sought with a large enough effect; an effect the other way counts as inactive or inconclusive;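 also: plate controls were enzyme alone for no effect and no enzyme for full effect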). An outline of the steps:
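Enzyme is added first (2 nM final), then compounds titrated from 0.7 nM to 77 uM, then 80 uM 4-methylumbelliferyl alpha-D-galactopyranoside; after 20 min at room temperature a pH 10 NaOH/glycine stop precedes fluorescence reading at 365/440 nm.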

For test [17] the target is unchanged. Put plainly: Counterscreen for Glucocerebrosidase Inhibitors: qHTS Assay for Coffee Bean alpha-Galactosidase at pH 5.9 (AID 998; active = well fitted curve in the direction sought with a large enough effect; an effect the other way counts as inactive or inconclusive;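 also: plate controls were uninhibited enzyme for no effect and no-enzyme basal signal for full effect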). An outline of the steps:
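Enzyme 2 nM + cpd (0.7 nM–77 uM titration) + 4-MU-alpha-Gal 80 uM, pH 5.9 citrate/Tween-20, RT 20 min, NaOH/glycine stop pH 10, fluor 365/440. Normalized to no-enzyme and full-activity controls; Hill-fit AC50.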

Test [18] has as its target Nuclear receptor subfamily 1 group I member 3 (Homo sapiens) (UniProt Q14994). Put plainly: Primary qHTS for antagonist of constitutive androstane receptor (CAR) against the NCATS DSHEA and TCM libraries (AID 1794836; active = well fitted curve in the direction sought with a large enough effect; an effect the other way counts as inactive or inconclusive;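 also: HepG2 cells stably expressing hCAR with CYP2B6 luciferase reporter stimulated by CITCO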). An outline of the steps:
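HepG2-CYP2B6-hCAR cells, attached 5 h, given compounds plus CITCO agonist […], incubated 24 h at 37 C. Luciferase luminescence read, multiplexed with CellTiter-Fluor viability (Ex/Em 405/540 nm).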

Sequence of Alpha-galactosidase (Coffea arabica) (Q42656 whole entry, looked up): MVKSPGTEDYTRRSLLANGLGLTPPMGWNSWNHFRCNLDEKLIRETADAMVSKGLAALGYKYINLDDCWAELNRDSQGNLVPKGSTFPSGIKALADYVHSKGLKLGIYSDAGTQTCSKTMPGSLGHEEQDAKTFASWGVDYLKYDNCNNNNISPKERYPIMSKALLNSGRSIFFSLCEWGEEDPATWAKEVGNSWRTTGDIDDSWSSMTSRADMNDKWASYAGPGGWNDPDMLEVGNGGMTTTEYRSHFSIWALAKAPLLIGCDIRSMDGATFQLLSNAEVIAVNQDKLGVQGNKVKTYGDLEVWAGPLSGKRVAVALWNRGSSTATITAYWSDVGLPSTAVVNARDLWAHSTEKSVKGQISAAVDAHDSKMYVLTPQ
Sequence of Peroxisome proliferator-activated receptor delta (Homo sapiens) (Q03181 whole entry, looked up): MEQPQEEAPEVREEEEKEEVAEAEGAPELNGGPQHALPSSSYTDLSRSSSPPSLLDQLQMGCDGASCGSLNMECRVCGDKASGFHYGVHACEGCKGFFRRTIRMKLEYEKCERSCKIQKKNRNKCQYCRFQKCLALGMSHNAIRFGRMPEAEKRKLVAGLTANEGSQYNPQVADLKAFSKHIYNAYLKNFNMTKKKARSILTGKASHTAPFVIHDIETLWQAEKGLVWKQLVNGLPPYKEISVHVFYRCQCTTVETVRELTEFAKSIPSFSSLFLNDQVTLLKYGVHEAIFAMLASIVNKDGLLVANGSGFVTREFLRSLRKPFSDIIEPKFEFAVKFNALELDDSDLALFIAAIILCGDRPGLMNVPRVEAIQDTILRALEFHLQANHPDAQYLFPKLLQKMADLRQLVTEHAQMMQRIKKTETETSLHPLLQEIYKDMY
Sequence of Cytochrome P450 3A4 (Homo sapiens) (P08684 whole entry, looked up): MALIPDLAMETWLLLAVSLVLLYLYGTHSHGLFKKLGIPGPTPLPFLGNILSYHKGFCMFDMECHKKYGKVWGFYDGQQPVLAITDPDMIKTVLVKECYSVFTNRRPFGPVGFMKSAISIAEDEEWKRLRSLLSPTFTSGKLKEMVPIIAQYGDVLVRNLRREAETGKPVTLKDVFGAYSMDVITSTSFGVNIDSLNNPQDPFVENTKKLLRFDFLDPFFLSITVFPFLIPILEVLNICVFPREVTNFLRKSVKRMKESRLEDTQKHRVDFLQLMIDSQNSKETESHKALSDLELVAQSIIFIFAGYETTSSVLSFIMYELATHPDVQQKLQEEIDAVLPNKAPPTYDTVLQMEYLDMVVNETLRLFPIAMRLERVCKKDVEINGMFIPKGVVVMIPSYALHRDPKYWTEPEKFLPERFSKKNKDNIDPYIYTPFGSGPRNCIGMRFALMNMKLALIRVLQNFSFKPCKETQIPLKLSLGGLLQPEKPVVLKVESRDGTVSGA
Sequence of Nuclear receptor subfamily 1 group I member 3 (Homo sapiens) (Q14994 whole entry, looked up): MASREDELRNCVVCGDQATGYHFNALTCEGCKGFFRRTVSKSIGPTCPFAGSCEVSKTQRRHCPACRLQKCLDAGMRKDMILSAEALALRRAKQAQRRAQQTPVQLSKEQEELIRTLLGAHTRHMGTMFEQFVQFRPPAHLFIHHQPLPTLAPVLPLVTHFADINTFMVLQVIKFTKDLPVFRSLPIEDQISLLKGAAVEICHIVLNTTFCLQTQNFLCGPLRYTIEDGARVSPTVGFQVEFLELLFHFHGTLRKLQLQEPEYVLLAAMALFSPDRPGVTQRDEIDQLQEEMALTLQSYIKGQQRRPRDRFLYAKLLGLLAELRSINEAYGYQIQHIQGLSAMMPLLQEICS

In the case of `Nc1ncnc2c1ncn2[C@@H]1O[C@H](COP(=O)(O)OP(=O)(O)OP(=O)(O)O)[C@@H](O)[C@H]1O`, the Potency entry in [1], in test [2], in [3], in test [4] and in [5] was “inactive” throughout. Also, the outcome in test [6] is “inactive [at 0.573 µM]”. The activity change, negative = cytotoxicity in [7] was -18.7% [at 0.573 µM] (inactive); in test [9], -8.27% [at 0.573 µM] (inactive); in test [10] it was -13.7% [at 0.702 µM] (inactive). For the same molecule, the activity change, negative = inhibition in test [8] was -11.5% [at 0.573 µM] (inactive).

As for `CCCCCCCCCC(=O)O`, the Potency entry in test [11], in [2], in [3], in [4], in test [5] and in test [6] was “inactive” throughout. Moreover, the Potency result in [8], in [10] and in [12] was “inactive” each time. Besides, the molecule was called inactive in test [7] and in test [9].

For `CCCCCCCCCCCCCCCC(=O)OC[C@@H](NC(=O)C(Cl)Cl)[C@H](O)c1ccc([N+](=O)[O-])cc1`, the Potency entry in test [2], in [3], in test [4], in test [5], in [6] and in [8] was “inactive” throughout. Moreover, the Potency result in [10] and in [12] was “inactive” each time. In addition, the molecule was called inactive in test [7] and in test [9].

On to `CO/N=C(\C(=O)N[C@@H]1C(=O)N2C(C(=O)O)=C(COC(C)=O)CS[C@H]12)c1csc(N)n1`, for which the result in [13], in test [7] and in [9] was inactive. Besides, the Potency entry in test [2], in test [3], in test [4], in test [5], in test [6] and in test [8] was “inactive” throughout. The Potency result in test [10] and in [12] was “inactive” throughout.

For `CC1=C(/C=C/C(C)=C/C=C/C(C)=C\C(=O)O)C(C)(C)CCC1`, the Potency result in [14], in [2], in [3], in [4], in test [5] and in test [6] was “inactive” in each case. The Potency entry in [8] and in test [10] was “inactive” in each case. Moreover, the molecule was classed as inactive in test [13], in test [7] and in [9].

As for `NCCCNCCCCNC(=O)C(O)NC(=O)CCCCCCN=C(N)N` (stereo not drawn), the Potency result in test [2], in test [3], in [4], in [5] and in [8] was “inactive” in each case. Also, the call in [7] and in test [9] was inactive.

Consider `C[N+](C)(C)CCO`, for which the Potency result in test [15], in test [14], in test [2], in test [3], in test [4] and in test [5] was “inactive” in each case. Further, the Potency result in test [6], in test [8], in test [10] and in [18] was “inactive” throughout. Besides, the outcome in test [16], in test [17] and in [13] was inactive. The outcome in [7] and in [9] was “inactive [at 114 µM]” throughout. For the same molecule, the activity change, negative = inhibition in test [12] was -23.8% [at 114 µM].

Turning to `N[C@H](CO)C(=O)O`, the Potency entry in test [14], in [2], in test [3], in test [4], in test [5] and in [6] was “inactive” each time. For the same molecule, the Potency entry in test [8], in [10] and in test [12] was “inactive” each time. Also, the outcome in test [13], in [7] and in test [9] was inactive.
